Test [1] deals with Luciferin 4-monooxygenase (Photinus pyralis) (UniProt P08659). Nature of the test: qHTS assay to identify small molecule inhibitors of firefly luciferase (AID 1224835). Further: nearly all actives have a fitted effect of over 25% in size. Put shortly:
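Biochemical qHTS: compounds run as interplate titrations against purified firefly enzyme, with D-luciferin and ATP each at its KM concentration. Light output recorded by CCD imaging.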

The nature of test [2]: qHTS assay to identify small molecule agonists of the constitutive androstane receptor (CAR) signaling pathway - cell viability counter screen (AID 1224836). Further: nearly all actives have a fitted effect of over 45% in size. Put shortly:
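Compound titrations (15 concentrations) went onto HepG2-CYP2B6-hCAR cells 4 h after seeding, alongside PK11195 at a final 0.75 uM; a 23 h, 37 C/5% CO2 incubation preceded CellTiter-Fluor viability measurement.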
In general terms: qHTS replaces the single test concentration by a dilution series.

Test [3] in a line: qHTS assay to identify small molecule antagonists of the constitutive androstane receptor (CAR) signaling pathway - cell viability counter screen (AID 1224837). Further: nearly all actives have a fitted effect of over 45% in size. A digest of the protocol: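 HepG2 cells stably expressing hCAR and a CYP2B6-2.2kb reporter were plated and pre-incubated 4 hr at 37 C/5% CO2, then given compounds at 15 concentrations plus 50 nM CITCO (final). After 23 hr, viability was read by CellTiter-Fluor fluorescence.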

Test [4] deals with Nuclear receptor subfamily 1 group I member 3 (Homo sapiens) (UniProt Q14994). Nature of the test: qHTS assay to identify small molecule antagonists of the constitutive androstane receptor (CAR) signaling pathway (AID 1224838). Further: nearly all actives have a fitted effect of over 40% in size. Put shortly: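 HepG2 cells stably co-transfected with hCAR and a CYP2B6-2.2kb luciferase reporter were seeded 4 h before compound addition at 15 concentrations. Cells were stimulated with 50 nM CITCO (final) for 24 h at 37 C; luciferase luminescence was then read.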

Test [5] can be described thus: qHTS assay to identify small molecule antagonists of the estrogen related receptor signaling pathway with the pleiotropic PPARgamma coactivator (PGC) from Tox21 10K library - cell viability counter screen (AID 1224840; active means well fitted cell-killing curve with a large enough effect in the repeat runs, not every such curve was filed as active; further: nearly all actives have a fitted effect of over 40% in size). Put shortly: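 PGC/ERR cells were seeded at 2,000 cells/well and left 6 hours at 37 C/5% CO2 before pin-tool addition of compounds in DMSO. After 17.5 hours at 37 C, CellTiter-Fluor was added and fluorescence read 30 minutes later.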

The target in test [6] is Thyrotropin receptor (Homo sapiens) (UniProt P16473). The test is described as follows: qHTS assay to identify small molecule agonists of the thyroid stimulating hormone receptor (TSHR) signaling pathway (AID 1224843; calls by dose curve; further: nearly all actives have a fitted effect of over 45% in size). Put shortly:
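TSHR-HEK293 cells in agonist mode, 30 min room-temperature step, then cAMP measured by competitive HTRF (cAMP-d2 with anti-cAMP cryptate) after 1 h at room temperature. Tested at 15 concentrations in triplicate.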

The nature of test [7]: qHTS assay to identify small molecule agonists of the hypoxia (HIF-1) signaling pathway - cell viability counter screen (AID 1224844; calls by dose curve; further: nearly all actives have a fitted effect of over 50% in size; further: potency means the concentration at half of the fitted maximal effect). A digest of the protocol: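 HRE-bla ME-180 cells in medium with 0.5% dialyzed FBS were preincubated 5 hrs at 37C, exposed to compounds for 17 hrs, then viability was read as CellTiter-Glo luminescence after 30 min at room temperature, in the reporter wells.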

Test [8] in a line: qHTS assay to identify small molecule agonists of the hypoxia (HIF-1) signaling pathway (AID 1224846; active means well fitted activation curve with a large enough effect in the signal ratio in the repeat runs, not every such curve was filed as active; the % refers to the signal ratio). A digest of the protocol: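 HRE-bla ME-180 cells (beta-lactamase reporter under hypoxia response element) were plated at 2,000 cells/well in medium with 0.5% dialyzed FBS, rested 5 hrs, then given compounds in DMSO for 17 hrs at 37C, 5% CO2. Reporter induction was read with CCF4-AM FRET substrate.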

Test [9] in a line: qHTS assay to identify small molecule agonists of H2AX - cell viability counter screen (AID 1224847; calls by dose curve; further: top concentration of the series differs between compounds; nearly all actives have a fitted effect of over 30% in size). Put shortly:
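Read-out: CellTiter-Glo luminescence, 30 min RT. Cells: wild-type CHO-K1, 1000/well, 10% FBS, plated overnight at 37C. Treatment: 15 concentrations, 3 hr, 37C, 0.76% DMSO.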

Test [10] can be described thus: qHTS RealTime-Glo MT Cell Viability Assay in HepG2 cells - 24 hour (AID 1224867). Further: nearly all actives have a fitted effect of over 50% in size. Put shortly:
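Luminescence read-out: viable HepG2 cells reduce a prosubstrate to a NanoLuc substrate, giving a signal proportional to live cell number. Reads taken at 0, 8, 16, 24, 32 and 40 h of compound exposure at 37 C.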

A short description of test [11]: qHTS RealTime-Glo MT Cell Viability Assay in HEK293 cells - 32 hour (AID 1224868). Further: top concentration of the series differs between compounds; nearly all actives have a fitted effect of over 50% in size. A digest of the protocol: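 Nonlytic real-time viability readout: viable cells convert prosubstrate to NanoLuc substrate, giving luminescence proportional to live cell number. HEK293, 600 cells/well, compound added after 5 h, continuous culture at 37 C.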
The nature of test [12]: A CellTox Green Cytotoxicity Assay to monitor cytotoxicity in HEK293 cells - 0 hour (AID 1224869). Further: nearly all actives have a fitted effect of over 50% in size. A digest of the protocol: (§1)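 HEK293 cells premixed with CellTox Green dye were seeded at 600 cells/well and left 5 h at 37 C/5% CO2 before pin transfer of 23 nL compound in DMSO. Fluorescence from dye bound to dead-cell DNA was read during 40 h treatment.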
A short description of test [13]: qHTS RealTime-Glo MT Cell Viability Assay in HepG2 cells - 40 hour (AID 1224870). Further: nearly all actives have a fitted effect of over 50% in size. Put shortly:
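HepG2 cells (600/well) mixed with RealTime-Glo MT reagent, settled 5 h at 37 C/5% CO2 before compound addition. Nonlytic NanoLuc luminescence from viable-cell prosubstrate reduction read repeatedly during 40 h treatment at 37 C.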

Test [14] can be described thus: A CellTox Green Cytotoxicity Assay to monitor cytotoxicity in HEK293 cells - 40 hour (AID 1224871). Further: nearly all actives have a fitted effect of over 45% in size. A digest of the protocol: as §1
The nature of test [15]: qHTS assay to identify small molecule antagonists of the estrogen related receptor signaling pathway with the pleiotropic PPARgamma coactivator (PGC) from Tox21 10K library (AID 1224841; call rule not given here). A digest of the protocol:
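PGC/ERR reporter cells were seeded at 2,000 cells/well and held 6 hours at 37 C/5% CO2 before pin-tool addition of compounds in DMSO. After 18 hours at 37 C, One-Glo was added and luminescence read after 30 minutes at room temperature.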

Test [16] can be described thus: qHTS assay to identify small molecule agonists of the estrogen related receptor signaling pathway with the pleiotropic PPARgamma coactivator (PGC) from Tox21 10K library (AID 1224842). Further: nearly all actives have a fitted effect of over 15% in size. Put shortly:
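PGC/ERR reporter cell line, 2,000 cells per well, incubated 6 h at 37 C before 23 nL compound in DMSO was added. After 18 h at 37 C, One-Glo luminescence read following 30 min at room temperature.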

Test [17] can be described thus: qHTS assay to identify small molecule antagonists of the estrogen related receptor (ERR) signaling pathway from Tox21 library (AID 1224848). Further: nearly all actives have a fitted effect of over 50% in size. Put shortly:
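ERR reporter cell line (from NTP) seeded 2,000 cells/well, rested 6 h at 37 C/5% CO2, then pin-dosed with compounds in DMSO. After 18 h at 37 C, ONE-Glo added; luminescence read after 30 min at room temperature.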

Test [18] in a line: qHTS assay to identify small molecule agonists of the estrogen related receptor (ERR) signaling pathway from Tox21 library (AID 1224849; calls by dose curve; further: nearly all actives have a fitted effect of over 15% in size). Conditions: ERR reporter cell line, ONE-Glo luciferase, 18 h; at 92.4 µM (top of the series) unless noted. A digest of the protocol: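 ERR reporter cell line (NTP) seeded, rested 6 h at 37 C/5% CO2, then pinned with Tox21 compounds in DMSO. After 18 h at 37 C, ONE-Glo luciferase luminescence was read following 30 min at room temperature.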

Test [19] in a line: qHTS assay to identify small molecule agonists of H2AX (AID 1224845; active means well fitted activation curve with a large enough effect in the signal ratio in the repeat runs, not every such curve was filed as active; the % refers to the signal ratio). A digest of the protocol: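 Wild-type CHO-K1 cells, plated overnight, exposed 3hr at 37C to 15 concentrations (0.76% DMSO final). Lysed, then HTRF anti-pH2AX (S139) cryptate and anti-H2AX-d2 antibodies, 24 hr room temperature; 665/620 nm emission read.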

A number with no mark means an inactive call. Records with an inconclusive call do not appear. Activity calls are given as the source filed them. Unless noted, the call rests on the fitted dose curve; in most records, active means well fitted curve in the direction sought with a large enough effect in the repeat runs; inconclusive means weak or mixed curves; inactive means no such curve, though single readings can be large; an effect the other way counts as inactive or inconclusive.
On the % scale 0 is the no-effect control and ±100 the full control effect.

Sequence of Nuclear receptor subfamily 1 group I member 3 (Homo sapiens) (Q14994 whole entry, looked up): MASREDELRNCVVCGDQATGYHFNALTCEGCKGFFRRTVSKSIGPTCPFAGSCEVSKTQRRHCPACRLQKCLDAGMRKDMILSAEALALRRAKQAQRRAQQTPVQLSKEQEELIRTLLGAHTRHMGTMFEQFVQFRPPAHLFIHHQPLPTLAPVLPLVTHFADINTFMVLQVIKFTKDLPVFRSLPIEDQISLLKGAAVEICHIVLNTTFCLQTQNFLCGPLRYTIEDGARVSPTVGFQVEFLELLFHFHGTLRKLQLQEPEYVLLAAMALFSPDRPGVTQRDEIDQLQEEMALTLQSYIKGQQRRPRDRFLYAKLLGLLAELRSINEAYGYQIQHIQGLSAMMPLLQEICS
Sequence of Thyrotropin receptor (Homo sapiens) (P16473 whole entry, looked up): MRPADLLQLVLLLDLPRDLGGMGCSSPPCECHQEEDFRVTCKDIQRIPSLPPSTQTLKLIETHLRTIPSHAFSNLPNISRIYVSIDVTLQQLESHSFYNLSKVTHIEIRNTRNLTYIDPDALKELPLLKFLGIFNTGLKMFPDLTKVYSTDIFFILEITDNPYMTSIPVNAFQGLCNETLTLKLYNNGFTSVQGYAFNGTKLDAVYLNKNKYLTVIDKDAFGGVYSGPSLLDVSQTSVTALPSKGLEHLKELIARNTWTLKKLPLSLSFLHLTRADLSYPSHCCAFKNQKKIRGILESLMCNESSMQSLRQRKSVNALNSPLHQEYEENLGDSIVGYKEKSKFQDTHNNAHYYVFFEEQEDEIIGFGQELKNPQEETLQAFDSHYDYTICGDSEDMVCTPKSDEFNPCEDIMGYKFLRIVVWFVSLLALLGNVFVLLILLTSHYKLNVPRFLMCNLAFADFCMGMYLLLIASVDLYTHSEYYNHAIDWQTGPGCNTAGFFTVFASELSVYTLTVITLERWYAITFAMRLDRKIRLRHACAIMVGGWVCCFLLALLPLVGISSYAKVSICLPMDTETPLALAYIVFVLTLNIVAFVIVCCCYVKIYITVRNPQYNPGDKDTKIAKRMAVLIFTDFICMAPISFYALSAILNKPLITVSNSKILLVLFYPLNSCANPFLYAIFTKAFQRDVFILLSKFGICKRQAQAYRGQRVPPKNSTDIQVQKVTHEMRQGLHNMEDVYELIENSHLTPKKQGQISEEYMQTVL
Sequence of Luciferin 4-monooxygenase (Photinus pyralis) (P08659 whole entry, looked up): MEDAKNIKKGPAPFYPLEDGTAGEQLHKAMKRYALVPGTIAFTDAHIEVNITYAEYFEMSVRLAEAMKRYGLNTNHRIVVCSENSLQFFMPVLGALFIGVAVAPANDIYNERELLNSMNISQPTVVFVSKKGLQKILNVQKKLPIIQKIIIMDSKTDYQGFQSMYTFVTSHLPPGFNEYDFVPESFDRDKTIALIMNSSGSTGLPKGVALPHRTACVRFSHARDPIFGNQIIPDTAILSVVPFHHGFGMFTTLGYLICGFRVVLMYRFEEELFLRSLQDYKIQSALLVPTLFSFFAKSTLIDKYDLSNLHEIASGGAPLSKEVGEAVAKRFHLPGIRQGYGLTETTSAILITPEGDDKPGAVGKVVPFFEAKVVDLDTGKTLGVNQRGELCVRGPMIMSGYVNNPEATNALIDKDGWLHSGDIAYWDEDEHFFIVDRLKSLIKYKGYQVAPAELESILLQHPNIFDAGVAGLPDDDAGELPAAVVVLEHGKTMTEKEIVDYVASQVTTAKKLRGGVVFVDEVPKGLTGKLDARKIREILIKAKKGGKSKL

With `Oc1c(Cl)cccc1Cl`, the Potency entry in test [1], in [2], in [3], in test [4], in [5] and in test [6] was “inactive” each time. The Potency entry in [7], in [9], in [10], in test [11], in [12] and in [13] was “inactive” in each case. In test [14], the Potency result is “inactive”. Besides, the compound was called inactive in test [8].
For `CC(Cl)(Cl)[N+](=O)[O-]`, the Potency entry in test [1], in test [2], in test [3], in test [4], in test [5] and in test [15] was “inactive” throughout. Moreover, the Potency result in test [6], in [7], in [9], in test [17], in test [10] and in test [11] was “inactive” each time. Besides, the Potency entry in [12], in test [13] and in test [14] was “inactive” in each case. The compound was called inactive in test [16] and in [8]. Besides, the activity change, positive = activation in test [18] was 2.67%.
On to `COC(=O)c1c(C(F)F)nc(C(F)(F)F)c(C2=NCCS2)c1CC(C)C`, for which the Potency result in test [1], in [2], in [3], in test [4], in test [5] and in test [15] was “inactive” in each case. Besides, the Potency entry in test [7], in test [19], in [9], in test [17], in test [10] and in test [11] was “inactive” each time. Besides, the Potency entry in [12], in [13] and in test [14] was “inactive” throughout. In addition, the call in [16] and in test [8] was inactive. Moreover, in test [18], the activity change, positive = activation was 1.38%.
In the case of `COc1cc(OC)nc(NC(=O)NS(=O)(=O)c2ncccc2OCC(F)(F)F)n1`, the Potency entry in test [1], in test [2], in test [3], in test [4], in [5] and in test [15] was “inactive” throughout. In addition, the Potency result in [7], in test [9], in test [17], in test [10], in [11] and in test [12] was “inactive” each time. The Potency result in test [13] and in [14] was “inactive” each time. Moreover, the compound was classed as inactive in test [16] and in test [8]. Besides, the activity change, positive = activation in test [18] was 9.4%.
`CCOP(=O)(OCC)OP(=O)(OCC)OCC`: the Potency result in [1], in test [2], in test [3], in test [4], in [5] and in test [6] was “inactive” each time. Moreover, the Potency entry in test [7], in test [19], in test [9], in test [10], in test [11] and in [12] was “inactive” each time. The Potency result in test [13] is “inactive”. Moreover, the compound was called inactive in [8].
For the compound `Nc1c(Br)cc([N+](=O)[O-])cc1[N+](=O)[O-]`, the Potency entry in test [1], in test [2], in test [3], in [4], in test [5] and in test [15] was “inactive” each time. Also, the Potency result in test [6], in [7], in test [19], in test [10], in test [11] and in [12] was “inactive” throughout. Also, the Potency result in [13] and in test [14] was “inactive” in each case. Also, the outcome in [16] and in test [8] was inactive. For the same compound, the activity change, positive = activation in [18] is -26.5%.
On to `O=[N+]([O-])c1ccc(CBr)cc1`, for which the Potency result in test [1], in test [2], in [3], in [4], in [5] and in [19] was “inactive” throughout. The Potency result in test [9], in [10], in test [11], in test [12] and in test [13] was “inactive” in each case. In addition, the Potency in test [7] was 24.2 µM (active).
For `Cc1coc2c1CCC(C)C2` (centres undefined), the Potency entry in [1], in [2], in [3], in test [4], in test [5] and in test [6] was “inactive” throughout. For the same compound, the Potency entry in test [7], in [9], in test [10], in test [11], in [12] and in [13] was “inactive” throughout. In addition, the Potency entry in test [14] is “inactive”. Moreover, in test [8], the call was inactive.
